# Article PMC4336329 (PLoS ONE, 2015)
# Out of some 310,000 compounds screened, about 14,000 (4.5%) showed an effect of 50% or more. The effect is printed as a negative number. For the sample, strong results were picked, then their nearest neighbours and some compounds at random.
# Molecular target: human ether-à-go-go-related gene (hERG) potassium channel (human, UniProt Q12809)
# Assay: primary screen, population patch clamp on CHO cells stably expressing hERG; higher = less effect of the substance
# 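Further: peak tail current of the secondary pulse compared with the same well before compound.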
# human ether-à-go-go-related gene (hERG) potassium channel, sequence (Q12809 whole entry, looked up): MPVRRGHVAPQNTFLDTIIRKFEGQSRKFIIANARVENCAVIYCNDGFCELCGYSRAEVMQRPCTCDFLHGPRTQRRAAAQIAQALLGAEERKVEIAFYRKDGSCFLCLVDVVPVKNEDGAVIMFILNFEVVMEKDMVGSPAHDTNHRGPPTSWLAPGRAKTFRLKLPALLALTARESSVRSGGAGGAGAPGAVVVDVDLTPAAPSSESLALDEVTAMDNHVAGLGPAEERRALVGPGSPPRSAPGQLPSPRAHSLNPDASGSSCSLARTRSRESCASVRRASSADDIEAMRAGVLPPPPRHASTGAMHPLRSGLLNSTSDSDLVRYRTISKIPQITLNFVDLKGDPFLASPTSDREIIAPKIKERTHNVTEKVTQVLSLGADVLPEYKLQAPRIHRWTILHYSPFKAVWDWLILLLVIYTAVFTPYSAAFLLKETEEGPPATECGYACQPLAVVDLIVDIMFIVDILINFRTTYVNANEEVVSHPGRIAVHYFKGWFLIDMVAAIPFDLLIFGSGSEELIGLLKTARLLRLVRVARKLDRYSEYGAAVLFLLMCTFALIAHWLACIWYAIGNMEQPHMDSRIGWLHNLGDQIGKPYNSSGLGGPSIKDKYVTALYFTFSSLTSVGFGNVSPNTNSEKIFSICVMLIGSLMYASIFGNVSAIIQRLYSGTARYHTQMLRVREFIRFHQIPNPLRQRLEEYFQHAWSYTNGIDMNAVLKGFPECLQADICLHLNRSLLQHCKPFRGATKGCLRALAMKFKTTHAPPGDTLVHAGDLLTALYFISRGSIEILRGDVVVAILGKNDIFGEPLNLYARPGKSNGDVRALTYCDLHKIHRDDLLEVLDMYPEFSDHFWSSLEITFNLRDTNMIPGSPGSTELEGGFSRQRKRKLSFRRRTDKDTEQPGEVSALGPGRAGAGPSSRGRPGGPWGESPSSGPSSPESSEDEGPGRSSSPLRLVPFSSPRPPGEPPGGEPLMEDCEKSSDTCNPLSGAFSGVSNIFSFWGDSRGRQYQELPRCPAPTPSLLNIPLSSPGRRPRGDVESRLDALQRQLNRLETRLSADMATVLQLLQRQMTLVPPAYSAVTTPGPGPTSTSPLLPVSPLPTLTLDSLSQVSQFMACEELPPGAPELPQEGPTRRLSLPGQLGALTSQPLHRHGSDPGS
row,Structure (SMILES),"hERG current change (%, negative = inhibition) at 10uM"
1,C=CCSc1nnc2c(n1)OC(c1ccco1)Nc1ccccc1-2 (stereo not shown),-7.61%
2,CN1CCN(c2ccc(NC(=S)NC(=O)/C=C/c3ccco3)cc2)CC1,-7.96%
3,Cc1ccc(S(=O)(=O)c2cc3c(=O)n4ccccc4nc3n(Cc3ccco3)c2=N)cc1C,-4.4%
4,O=C(NCC1CCCO1)c1cc2c([nH]c3ccccc32)c(-c2cccc(Cl)c2)n1 (stereo not shown),-20.5%
5,COc1ccc(CN2CCN(C(=O)c3cccs3)CC2)c(OC)c1OC,-6.53%
6,CC(=O)NC1CC2CCCC(C1)N2CC(=O)Nc1ccccc1 (stereo not shown),4.65%
7,Cc1ccc(CNC(=O)NC23CC4CC(CC(C4)C2)C3)cc1,7.24%
8,CN1CCN(NC(=O)c2ccc(Cl)cc2Cl)CC1,0.116%
9,CCn1c(CNc2ccc(F)cc2)nnc1SCC(=O)OC1CCCCC1,-51.7%
10,COc1nnc(-c2ccc(C)c(S(=O)(=O)NC(C)(C)CO)c2)c2ccccc12,-15.9%
11,O=[N+]([O-])c1nn(-c2ccccc2)n(O)c1=NC1CCN(Cc2ccccc2)CC1,-58.1%
12,Cn1c(/C=C/c2ccc([N+](=O)[O-])o2)nc2ccccc2c1=O,-24.2%
13,O=C(CSc1nc2ccccc2c(=O)n1CC1CCCO1)NCc1ccc2c(c1)OCO2 (stereo not shown),-30.2%
14,O=C(/C=C/c1ccc(Br)cc1)NCCCn1ccnc1,-57%
15,COc1ccc2c(c1)c1ccccc1n2C,11%
16,O=C(NCC(O)COc1ccc([N+](=O)[O-])cc1)c1ccccc1 (stereo not shown),-40.4%
17,CCn1c2nc(SCCN3CCOCC3)nnc2c2cc(C)cc(C)c21,-95.3%
18,Cc1ccccc1CNC(=O)CCC(=O)N1CCOc2ccccc21,7.41%
19,O=C(NCC1OCCCN1S(=O)(=O)c1cc(F)ccc1F)C(=O)NC1CCCCC1 (stereo not shown),-3.8%
20,Cn1c(SCC(=O)NC2CCCCC2)nnc1-c1ccncc1,13.2%

row,Structure (SMILES),"hERG current change (%, negative = inhibition) at 10uM"
1,CCOC(=O)CC1C(=O)NCCN1C(=O)c1ccc(C)cc1 (stereo not shown),14.9%
2,C/C(NC(=O)c1ccccc1)=C1/C(=O)CC2C1C2(C)C (stereo not shown),2.15%
3,COc1cccc(NC(=S)N/N=C2\CC(C)(C)Oc3ccc(O)cc32)c1,3.3%
4,O=S(=O)(c1ccc(Cl)cc1)N1CCN2CCCC2C1 (stereo not shown),-6.01%
5,CCCC[C@@H]1CNC(=S)N1CCC12CC3CC(CC(C3)C1)C2,18.9%
6,COC(=O)c1ccccc1NC(=S)N(Cc1ccc2c(c1)OCO2)Cc1cc2cc(C)ccc2[nH]c1=O,0.949%
7,COC(=O)c1[nH]c2ccc(F)cc2c1NS(=O)(=O)c1ccc(F)c(C)c1,0.344%
8,CC1CCN(C(=S)NCCc2ccccc2)CC1,-15.2%
9,CC(C)C(c1nnnn1Cc1ccc(F)cc1)N1CCN(C2CCCC2)CC1 (stereo not shown),-38.2%
10,CCC1(c2ccccc2)NC(=O)N(CC(=O)Nc2cc(S(=O)(=O)N3CCOCC3)ccc2OC(C)C)C1=O (stereo not shown),-55.7%
11,C=C[C@@]1(C)CC(=O)[C@]2(O)[C@@]3(C)[C@@H](O)CCC(C)(C)[C@@H]3[C@H](OC(C)=O)[C@H](O)[C@@]2(C)O1,7.62%
12,CCCNC(=O)c1n[nH]c2c1CC(C(C)(C)CC)CC2 (stereo not shown),1.27%
13,CSc1nsc(SCC(=O)Nc2nc3ccccc3s2)n1,9.66%
14,O=C(CC1C(=O)NCCN1Cc1ccoc1)NCCc1ccc(Cl)cc1 (stereo not shown),-53.7%
15,COc1cc2c(cc1O)C[C@H]1c3c(cc(O)c(OC)c3-2)CCN1C,-70.1%
16,COc1cc2c(C)nc(C)c(C#N)c2cc1OC.Cl,-5.92%
17,COc1ccc(NS(=O)(=O)c2cccc(C(=O)N3CCN(Cc4ccc5c(c4)OCO5)CC3)c2)cc1,-76.8%
18,COc1ccc(NC(=O)C2CCCN(S(=O)(=O)c3ccc4[nH]c(=O)ccc4c3)C2)cc1 (stereo not shown),9.08%
19,COc1cc(NC(=O)c2ccc(Br)o2)ccc1NC(=O)c1ccccc1Cl,-22.4%
20,COc1ccccc1-n1c(=O)oc2ccc(Cl)cc2c1=O,-7.54%

row,Structure (SMILES),"hERG current change (%, negative = inhibition) at 10uM"
1,S=C(Nc1ccccc1)N1CCOCC1,11.5%
2,CCC(C)N(C(=O)c1csnn1)C(C(=O)NC1CCCC1)c1ccc(F)cc1 (stereo not shown),0.39%
3,CCOc1cccc(CN2CCC(Oc3ccc(C(=O)N4CCCC4)cc3)CC2)c1,-27.4%
4,O=C1CC(NCc2ccc3c(c2)OCO3)C(=O)N1Cc1ccc2c(c1)OCO2 (stereo not shown),-4.06%
5,Cc1ccc(Cl)cc1NC(=O)CC1NCCNC1=O (stereo not shown),13.6%
6,O=C(CNC(=O)c1ccco1)OC(C(=O)c1ccccc1)c1ccccc1 (stereo not shown),0.438%
7,Cc1ccc2c(c1)nnn2C1CCN(CC(=O)NCCc2ccccc2)CC1,-50.4%
8,CCCN1C2=NCCN2c2ccccc21.Cl,-9.75%
9,CN(c1ccc(C(=O)N2CCCCC2)cc1)S(=O)(=O)c1cccs1,8.46%
10,O=C(Nc1ccc(S(=O)(=O)Nc2cnc3ccccc3n2)cc1)c1ccccc1Br,-10.5%
11,COc1ccc2c(c1)nc(SCC(O)c1ccccc1)n2C (stereo not shown),-60.2%
12,COc1cc(OC)cc(C(=O)Nc2ncn[nH]2)c1,7.31%
13,CCOc1ccc(NC(=O)NCCCn2c(C)nc3cc(C)c(C)cc32)cc1,-55.5%
14,CCOC(=O)N1CCN(C(=O)CSc2nnc(COc3ccccc3)o2)CC1,-11%
15,O=C(c1ccc(F)cc1)C1CCN(C(=O)Nc2ccc(F)cc2)CC1,-71.7%
16,CCOC(=O)c1cnn(-c2cc(C)c3ccccc3n2)c1N,-1.77%
17,Cc1cc(N2CCN(C)CC2)nc2ccc(NC(=O)c3ccc(Br)o3)cc12,-77.4%
18,Cn1c(=O)c2c(nc(CN3CCN(C(=O)c4ccco4)CC3)n2Cc2ccc(Cl)cc2)n(C)c1=O,-64.8%
